What follows are sequences tested against RUNX1 (UniProt Q01196) (assay: RUNX1 binding intensity (PBM fluorescence) in presence of ETS1, normalised to RUNX1-only experiment (arbitrary fluorescence units); higher = stronger binding). Details: RUNX1 concentration 2 nM; ETS1 concentration 25 nM.
Chain of RUNX1 (Q01196 whole entry): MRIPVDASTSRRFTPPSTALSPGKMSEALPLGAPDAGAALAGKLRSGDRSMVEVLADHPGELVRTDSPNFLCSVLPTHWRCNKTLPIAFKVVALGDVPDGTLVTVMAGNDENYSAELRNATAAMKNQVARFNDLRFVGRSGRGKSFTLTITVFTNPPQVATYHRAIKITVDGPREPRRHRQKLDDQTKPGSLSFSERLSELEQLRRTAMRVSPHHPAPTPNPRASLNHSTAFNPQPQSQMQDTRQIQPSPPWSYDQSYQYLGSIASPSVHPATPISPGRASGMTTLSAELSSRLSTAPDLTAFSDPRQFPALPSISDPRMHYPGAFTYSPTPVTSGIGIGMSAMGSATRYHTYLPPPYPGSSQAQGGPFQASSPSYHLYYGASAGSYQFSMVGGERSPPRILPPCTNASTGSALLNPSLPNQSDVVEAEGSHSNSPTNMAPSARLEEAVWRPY
Experimental: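 Cooperative gcPBM on 36-bp genomic probes with neighbouring ETS1 and RUNX1 sites. Recombinant human RUNX1 (2 nM) was incubated alone or with ETS1 (25 nM) and detected with anti-RUNX1 antibody plus Alexa488 secondary. Values are medians over 4 replicate spots; the RUNX1+ETS1 data were normalised to the RUNX1-only data. The probes sit in constant array flanks that are not printed.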
In the case of CTTTGTTGAAAAGGATGTGGTCATCTGATCTTGCTG, the RUNX1 binding intensity is reported as 2000.
TTTTTAAGGTCAGGATGTGGGCACATCTAAGGGGCA showed an RUNX1 binding intensity of 1370.
Work on GTGCAGGGCCCGGAAGCTCAGTGTGGTTAAAGACAT yielded an RUNX1 binding intensity of 1540.
With AGGAGAACTTCCGCCCTTACTATATTACCGCCGGTA the RUNX1 binding intensity was 1520.
Sequence GGGGCAGCTTCCGGCAGGAGAGCCCGCATTCCCGGC has an RUNX1 binding intensity of 2470.
Work on ACAACTTCCTGTGGGATTTTTGGTGTCTGCGGCTCA yielded an RUNX1 binding intensity of 2810.
In the case of GAATGACAGAAGCGGAAACCACATGAAAAAGGTGTT, the RUNX1 binding intensity is reported as 1360.
Work on ACCGGCCGAGCCAACTTCCGGCCGCAGAGGCTGCCG yielded an RUNX1 binding intensity of 1840.
With CCTTCCTTCCTGCTGTGTACGTTGTGGTCACAGCAC the RUNX1 binding intensity was 3550.
AGCTTGCGCAGGAAGTCTGCGGCAGGAGGGCGTCCT gave an RUNX1 binding intensity of 908.
For GTCCCACGCGACTTCCTGCGGGAAACATGGCGGCAT, the RUNX1 binding intensity was 2170.
In the case of TGACTTCCTCCTCTTCACTAACAGAAACCTCAATTT, the RUNX1 binding intensity is reported as 2570.
Sequence AGCTGCTGTTTTCCGGCTGCGGCACTGGATGAAGGA has an RUNX1 binding intensity of 1350.
Sequence GGAGCATCCCGGAAGTCGTCACTGCGGCCGCTCCCG has an RUNX1 binding intensity of 1770.
TTACAGGGGCCGGAAGTGGCCTGCGGGCGGAGAAGT gave an RUNX1 binding intensity of 2020.
GAGCATAGCCTAGCAGGATGTGGTTAAATACATTTG gave an RUNX1 binding intensity of 1970.
Work on GTTCATCCAGGAAACCCCAACCCAGTGCCGCAGTAT yielded an RUNX1 binding intensity of 1080.
Sequence CTTAGTGGGGCAGGATGTGGTCAGGGAAGCTGATCT has an RUNX1 binding intensity of 7670.
TAAGCAGGGAATAGAGGAAGTGGTTTTGTCTCAGGC was tested, and the RUNX1 binding intensity was 1780.
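Also: Full-length recombinant human ETS1 or RUNX1 bound to double-stranded 36-bp genomic probes on microarrays, detected by protein-specific primary antibody and Alexa488 secondary, spot fluorescence as median of four replicate spots.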
